Measured values from PMC11062922 (Nature Chemical Biology, 2023).
Where two headings read alike, the source gives them in different places.

Tests used:
AAK1 = test system: AAK1; parameters: species or system human, MV4-11 + K-562 + COLO205 + SK-N-BE2 + OVCAR-8; conditions: read-out: apparent Kd, compound concentrations: 100 nM and 1000 nM (sheet 'Samples'), n = 1
CLK1 = test system: CLK1; parameters: species or system human, MV4-11 + K-562 + COLO205 + SK-N-BE2 + OVCAR-8; conditions: read-out: apparent Kd, compound concentrations: 100 nM and 1000 nM (sheet 'Samples'), n = 1
CLK4 = test system: CLK4; parameters: species or system human, MV4-11 + K-562 + COLO205 + SK-N-BE2 + OVCAR-8; conditions: read-out: apparent Kd, compound concentrations: 100 nM and 1000 nM (sheet 'Samples'), n = 1
CSNK2A1;CSNK2A3 = test system: CSNK2A1;CSNK2A3; parameters: species or system human, MV4-11 + K-562 + COLO205 + SK-N-BE2 + OVCAR-8; conditions: read-out: apparent Kd, compound concentrations: 100 nM and 1000 nM (sheet 'Samples'), n = 1
CSNK2A2 = test system: CSNK2A2; parameters: species or system human, MV4-11 + K-562 + COLO205 + SK-N-BE2 + OVCAR-8; conditions: read-out: apparent Kd, compound concentrations: 100 nM and 1000 nM (sheet 'Samples'), n = 1
Q6ZSR9 = Q6ZSR9 (human, UniProt Q6ZSR9); parameters: species or system MV4-11 + K-562 + COLO205 + SK-N-BE2 + OVCAR-8; conditions: read-out: apparent Kd, compound concentrations: 100 nM and 1000 nM (sheet 'Samples'), n = 1
Sequence of Q6ZSR9 (Q6ZSR9 whole entry, looked up): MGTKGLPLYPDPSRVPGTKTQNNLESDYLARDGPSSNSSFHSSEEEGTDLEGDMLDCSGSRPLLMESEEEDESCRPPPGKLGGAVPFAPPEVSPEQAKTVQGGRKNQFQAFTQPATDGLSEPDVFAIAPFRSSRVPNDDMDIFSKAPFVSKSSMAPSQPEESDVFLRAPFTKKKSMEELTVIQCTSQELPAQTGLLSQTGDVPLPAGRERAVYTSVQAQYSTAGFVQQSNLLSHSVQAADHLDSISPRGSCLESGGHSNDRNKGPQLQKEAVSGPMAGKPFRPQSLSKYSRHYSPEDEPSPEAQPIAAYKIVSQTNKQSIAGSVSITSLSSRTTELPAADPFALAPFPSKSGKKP

ABL1 = test system: ABL1; parameters: species or system human, MV4-11 + K-562 + COLO205 + SK-N-BE2 + OVCAR-8; conditions: read-out: apparent Kd, compound concentrations: 100 nM and 1000 nM (sheet 'Samples'), n = 1
ABL2 = test system: ABL2; parameters: species or system human, MV4-11 + K-562 + COLO205 + SK-N-BE2 + OVCAR-8; conditions: read-out: apparent Kd, compound concentrations: 100 nM and 1000 nM (sheet 'Samples'), n = 1
ACVR1B = test system: ACVR1B; parameters: species or system human, MV4-11 + K-562 + COLO205 + SK-N-BE2 + OVCAR-8; conditions: read-out: apparent Kd, compound concentrations: 100 nM and 1000 nM (sheet 'Samples'), n = 1
BCR = test system: BCR; parameters: species or system human, MV4-11 + K-562 + COLO205 + SK-N-BE2 + OVCAR-8; conditions: read-out: apparent Kd, compound concentrations: 100 nM and 1000 nM (sheet 'Samples'), n = 1
GAK = test system: GAK; parameters: species or system human, MV4-11 + K-562 + COLO205 + SK-N-BE2 + OVCAR-8; conditions: read-out: apparent Kd, compound concentrations: 100 nM and 1000 nM (sheet 'Samples'), n = 1
RIPK2 = test system: RIPK2; parameters: species or system human, MV4-11 + K-562 + COLO205 + SK-N-BE2 + OVCAR-8; conditions: read-out: apparent Kd, compound concentrations: 100 nM and 1000 nM (sheet 'Samples'), n = 1
FYN = test system: FYN; parameters: species or system human, MV4-11 + K-562 + COLO205 + SK-N-BE2 + OVCAR-8; conditions: read-out: apparent Kd, compound concentrations: 100 nM and 1000 nM (sheet 'Samples'), n = 1
HCK = test system: HCK; parameters: species or system human, MV4-11 + K-562 + COLO205 + SK-N-BE2 + OVCAR-8; conditions: read-out: apparent Kd, compound concentrations: 100 nM and 1000 nM (sheet 'Samples'), n = 1
LCK = test system: LCK; parameters: species or system human, MV4-11 + K-562 + COLO205 + SK-N-BE2 + OVCAR-8; conditions: read-out: apparent Kd, compound concentrations: 100 nM and 1000 nM (sheet 'Samples'), n = 1
PTK6 = test system: PTK6; parameters: species or system human, MV4-11 + K-562 + COLO205 + SK-N-BE2 + OVCAR-8; conditions: read-out: apparent Kd, compound concentrations: 100 nM and 1000 nM (sheet 'Samples'), n = 1
RET = test system: RET; parameters: species or system human, MV4-11 + K-562 + COLO205 + SK-N-BE2 + OVCAR-8; conditions: read-out: apparent Kd, compound concentrations: 100 nM and 1000 nM (sheet 'Samples'), n = 1
RIPK3 = test system: RIPK3; parameters: species or system human, MV4-11 + K-562 + COLO205 + SK-N-BE2 + OVCAR-8; conditions: read-out: apparent Kd; compound concentrations: 100 nM and 1000 nM (sheet 'Samples'), CATDS: 1.48381507951055E-2; n = 1
YES1 = test system: YES1; parameters: species or system human, MV4-11 + K-562 + COLO205 + SK-N-BE2 + OVCAR-8; conditions: read-out: apparent Kd, compound concentrations: 100 nM and 1000 nM (sheet 'Samples'), n = 1
TNK1 = test system: TNK1; parameters: species or system human, MV4-11 + K-562 + COLO205 + SK-N-BE2 + OVCAR-8; conditions: read-out: apparent Kd; compound concentrations: 100 nM and 1000 nM (sheet 'Samples'), CATDS: 2.1534980047370499E-2; n = 1

With `O=C1N=C(NCc2ccccc2)S/C1=C\c1ccc2ncccc2c1` [RO4442080-000] as the compound, how does the potency estimated from few doses (AAK1; CATDS: 8.89289230622759E-2) read?
Its potency estimated from few doses is 1380 nM.

And the potency estimated from few doses (CLK1; CATDS: 0.13842928601840401)?
Its potency estimated from few doses is 521 nM.

What about the potency estimated from few doses (CLK4; CATDS: 0.11834941417905) of the same compound?
Its potency estimated from few doses is 701 nM.

What about the potency estimated from few doses (CSNK2A1;CSNK2A3; CATDS: 0.15313565978355501) of the same compound?
Its potency estimated from few doses is 438 nM.

What about the potency estimated from few doses (CSNK2A2; CATDS: 0.175887275734743) of the same compound?
Its potency estimated from few doses is 351 nM.

And the potency estimated from few doses (Q6ZSR9; CATDS: 0.110093670656788)?
Its potency estimated from few doses is 815 nM.

What does the source list for `O=C1N=C(NCc2ccccc2Cl)S/C1=C\c1ccc2ncccc2c1` [RO4506917-000]?
potency estimated from few doses (AAK1; CATDS: 0.11408276718016799): 696 nM; potency estimated from few doses (CLK1; CATDS: 0.13615422717459799): 443 nM; potency estimated from few doses (CLK4; CATDS: 0.16237253930463899): 307 nM; potency estimated from few doses (CSNK2A1;CSNK2A3; CATDS: 0.21358904197946299): 190 nM; potency estimated from few doses (CSNK2A2; CATDS: 0.17001055355195799): 281 nM; potency estimated from few doses (Q6ZSR9; CATDS: 9.7347252089560202E-2): 1190 nM

Which potency estimated from few doses (ABL1; CATDS: 3.3551530123454902E-2) does the source give for `NC(=O)c1cccc(Nc2nccc(Nc3cccc4[nH]ncc34)n2)c1` [GW782612X] here?
The potency estimated from few doses was 1900 nM.

And the potency estimated from few doses (ABL2; CATDS: 4.6849720703519497E-2)?
The potency estimated from few doses was 629 nM.

What about the potency estimated from few doses (ACVR1B; CATDS: 5.6390113546044701E-2) of the same compound?
The potency estimated from few doses was 401 nM.

What about the potency estimated from few doses (BCR; CATDS: 5.7731069178064698E-2) of the same compound?
The potency estimated from few doses was 381 nM.

What about the potency estimated from few doses (CLK1; CATDS: 3.6631639688053302E-2) of the same compound?
The potency estimated from few doses was 1340 nM.

What about the potency estimated from few doses (CLK4; CATDS: 4.0513674478844103E-2) of the same compound?
Its potency estimated from few doses is 951 nM.

What about the potency estimated from few doses (CSNK2A2; CATDS: 3.4795292983427199E-2) of the same compound?
Its potency estimated from few doses is 1630 nM.

And the potency estimated from few doses (GAK; CATDS: 4.0699733875589103E-2)?
Its potency estimated from few doses is 937 nM.

What about the potency estimated from few doses (RIPK2; CATDS: 7.1079405795032996E-2) of the same compound?
The potency estimated from few doses was 247 nM.

What does the source list for `Cc1ccc(O)cc1Nc1ccnc2cc(-c3ccc(CN4CCCCC4)o3)ccc12` [GW557777X]?
potency estimated from few doses (ABL1; CATDS: 4.3692235612931E-2): 8.34 nM; potency estimated from few doses (ABL2; CATDS: 6.7746368355333403E-2): 2.92 nM; potency estimated from few doses (ACVR1B; CATDS: 2.3041961266034101E-2): 60.3 nM; potency estimated from few doses (BCR; CATDS: 0.10189444124387): 1.17 nM; potency estimated from few doses (FYN; CATDS: 2.5035707525361502E-2): 44.5 nM; potency estimated from few doses (GAK; CATDS: 5.9852273314458602E-2): 3.88 nM; potency estimated from few doses (HCK; CATDS: 2.2990890088698399E-2): 60.9 nM; potency estimated from few doses (LCK; CATDS: 1.5741185519971699E-2): 353 nM; potency estimated from few doses (PTK6; CATDS: 2.4564391165164502E-2): 47.6 nM; potency estimated from few doses (RET; CATDS: 4.4477848245190701E-2): 7.97 nM; potency estimated from few doses (RIPK2; CATDS: 5.5536056615070897E-2): 4.62 nM; potency estimated from few doses (RIPK3): 508 nM; potency estimated from few doses (YES1; CATDS: 2.43288733372133E-2): 49.3 nM

For `CN1C(=O)c2ccccc2N(C)c2nc(Nc3cnn(C4CCNCC4)c3)ncc21` [XMD-17-51], which potency estimated from few doses (ABL1; CATDS: 3.0247523924653401E-2) is on record?
The potency estimated from few doses was 152 nM.

What about the potency estimated from few doses (ABL2; CATDS: 2.0369269177780699E-2) of the same compound?
Its potency estimated from few doses is 429 nM.

What about the potency estimated from few doses (ACVR1B; CATDS: 2.1196121470028601E-2) of the same compound?
The potency estimated from few doses was 383 nM.

What about the potency estimated from few doses (BCR; CATDS: 6.3621758322441394E-2) of the same compound?
Its potency estimated from few doses is 32.4 nM.

What about the potency estimated from few doses (FYN; CATDS: 1.52897278360091E-2) of the same compound?
Its potency estimated from few doses is 1140 nM.

What about the potency estimated from few doses (HCK; CATDS: 1.5765780158237999E-2) of the same compound?
The potency estimated from few doses was 1000 nM.

And the potency estimated from few doses (LCK; CATDS: 2.0561496325198901E-2)?
Its potency estimated from few doses is 418 nM.

And the potency estimated from few doses (PTK6; CATDS: 1.5181861275826099E-2)?
The potency estimated from few doses was 1170 nM.

And the potency estimated from few doses (RET; CATDS: 5.3896447188978902E-2)?
The potency estimated from few doses was 44.2 nM.

And the potency estimated from few doses (RIPK2; CATDS: 1.9176534260091301E-2)?
Its potency estimated from few doses is 514 nM.

And the potency estimated from few doses (TNK1)?
Its potency estimated from few doses is 366 nM.

And the potency estimated from few doses (YES1; CATDS: 2.1066601667733099E-2)?
The potency estimated from few doses was 389 nM.

For `CNC1=NC(=O)/C(=C/c2ccc3ncccc3c2)S1` [RO4595949-000], which potency estimated from few doses (AAK1; CATDS: 6.4601129134093493E-2) is on record?
The potency estimated from few doses was 737 nM.

What about the potency estimated from few doses (CLK1; CATDS: 0.21110804330204799) of the same compound?
Its potency estimated from few doses is 68.5 nM.

And the potency estimated from few doses (CLK4; CATDS: 7.8220573800827503E-2)?
Its potency estimated from few doses is 429 nM.

And the potency estimated from few doses (CSNK2A1;CSNK2A3; CATDS: 0.13596728585800399)?
The potency estimated from few doses was 136 nM.

What about the potency estimated from few doses (CSNK2A2; CATDS: 0.13149975380310699) of the same compound?
The potency estimated from few doses was 144 nM.

And the potency estimated from few doses (Q6ZSR9; CATDS: 0.14278895493122401)?
The potency estimated from few doses was 125 nM.

With `Cc1cccc(Nc2nc(NCCN)ncc2C(N)=O)c1` [GSK1292139B] as the compound, how does the potency estimated from few doses (AAK1; CATDS: 0.21003536001632001) read?
The potency estimated from few doses was 164 nM.

What about the potency estimated from few doses (Q6ZSR9; CATDS: 0.320838512301937) of the same compound?
Its potency estimated from few doses is 88 nM.

Which results are given for `O=C1N=C(NCCc2ccccc2F)S/C1=C\c1ccc2ncccc2c1` [RO4498483-000]?
potency estimated from few doses (AAK1; CATDS: 8.5407630700809506E-2): 957 nM; potency estimated from few doses (CLK1; CATDS: 0.138137656029612): 347 nM; potency estimated from few doses (CLK4; CATDS: 9.8466136533641502E-2): 675 nM; potency estimated from few doses (CSNK2A1;CSNK2A3; CATDS: 0.15223513812582401): 295 nM; potency estimated from few doses (CSNK2A2; CATDS: 0.14884656797599799): 306 nM; potency estimated from few doses (Q6ZSR9; CATDS: 8.1205084555915505E-2): 1100 nM
